Assay results taken from PubChem BioAssay.
Several values for one entry are separate records, joined by “and”; a condition that tells them apart may be missing. Equal entries are not always repeated. Records with an inconclusive call do not appear. Where a structure was tested more than once in an assay, its records may differ in their call. Activity calls are given as the source filed them.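 The calls were made as follows, unless noted: active = normalized viability below 100% at a tested concentration; inactive = the rest.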

Experiments:
[1] = liver-stage malaria parasite growth inhibition, primary screen, cell-based, HepG2, luciferase luminescence, HepG2 viability (AID 624349; in the data active = parasite load remaining mostly below about 12%, no sharp cut-off; inactive = mostly above about 10%;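 also: 100% = mean of DMSO negative control wells on the same plate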); settings: P. berghei liver stage in HepG2, luciferase luminescence, concentration not given here; parasite load remaining: stronger effect = lower value; viability: measured here: HepG2 viability without parasites
[2] = stimulators of nuclear beta-catenin in C2C12, primary screen, imaging, WNT3A-conditioned medium, mouse C2C12, NPC library (AID 1117326; in the data active = nuclear beta-catenin stimulation mostly above about 4.2%, no sharp cut-off; inactive = mostly below about 10%); settings: stronger effect = higher value
[3] = stimulators of insulin release from INS-1E, primary screen, cell-based, 5 mM glucose, NPC library (AID 1117329;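 active = compound raises insulin release from rat beta cells at 5 mM glucose, no numeric limit stated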); settings: rat INS-1E insulin secretion, at 10 µM, stronger effect = higher value
[4] = growth inhibition of GSK3B-pretreated HCT116 cells – cell-based, CellTiter-Glo, 0.2 to 20 µM (AID 1117336;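 active = compounds lowering colon cancer cell viability after pretreatment blocking the GSK3B kinase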); settings: HCT116 viability after GSK3B inhibitor, at 20 µM, stronger effect = higher value
[5] = inhibition of endothelial tube formation, primary screen, imaging, VEGF stimulated, CD31 staining, tube area, NPC library (AID 1117340;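 active = compound that reduces growth-factor-driven endothelial tube area in a mixed cell culture, no cutoff stated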); settings: VEGF-stimulated ADSC/ECFC co-culture, at 10 µM, stronger effect = higher value
[6] = glucagon-like peptide 1 release enhancers, primary assay, NCI-H716 cell line, NPC library (AID 1117341;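 active = compound raises GLP1 secretion from the human gut endocrine cells, with no numeric limit stated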); settings: NCI-H716 cells, at 10 µM, stronger effect = higher value
[7] = HCT116 colon cancer cell growth inhibition, primary screen, CellTiter-Glo luminescence, NPC library (AID 1117342;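 active = compounds that lower survival of HCT116 colon cancer cells in the luminescence readout, no numeric limit stated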); settings: at 20 µM (top of the series)
[8] = CellTiter-Glo luminescent readout of SW480 viability loss, NPC library primary (AID 1117343;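 active = compounds that lower viability of the colon cancer cells in the luminescence readout, with no numeric limit stated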); settings: CellTiter-Glo luminescence; at 20 µM (top of the series) unless noted
[9] = decreased DLD-1 cellular survival, CellTiter-Glo luminescent readout, NPC compound collection, primary HTS (AID 1117346;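 active = compounds that lower survival of DLD-1 colon cancer cells in the luminescence readout, no cutoff given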); settings: DLD-1 viability, CellTiter-Glo luminescence; at 20 µM (top of the series)
[10] = growth inhibition of DIPG glioma cells, dose response, cell-based, JHH-DIPG-1, MIPE4.0, CellTiter-Glo, qHTS (AID 1347062; cut-off not given, nearly all actives have AC50 up to about 27 µM); settings: JHH-DIPG-1 viability, CellTiter-Glo ATP luminescence
[11] = viability loss in pontine glioma line – cell-based, SU-DIPG-XXV, MIPE5.0, CellTiter-Glo, qHTS, dose response (AID 1347065; cut-off not given, nearly all actives have AC50 up to about 26 µM;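 also: cells exposed to compound for 48 hours before ATP readout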); settings: CellTiter-Glo ATP luminescence
[12] = SU-DIPG-VI glioma cell viability, MIPE4.0 library, CellTiter-Glo luminescence, qHTS (AID 1347066; cut-off not given, nearly all actives have AC50 up to about 30 µM;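 also: cells exposed to compound for 48 hours before readout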); settings: CellTiter-Glo ATP luminescence
[13] = JHH-DIPG-1 glioma cell viability, MIPE5.0 library, CellTiter-Glo luminescence, qHTS (AID 1347067; cut-off not given, nearly all actives have AC50 up to about 26 µM;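 also: cells exposed to compound for 48 hours before readout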); settings: JHH-DIPG-1 glioma viability, CellTiter-Glo ATP luminescence
[14] = SU-DIPG-XXV glioma cell viability, MIPE5.0 library, qHTS (AID 1347068; cut-off not given, nearly all actives have IC50 up to about 30 µM;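 as to IC50: cells exposed to compound for 48 hours before viability readout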)
[15] = sensitizers of A549 cells to miR-34 induction, primary screen, imaging, A549 dox-inducible miR-34, nuclei and caspase counts (AID 1347080;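 active = compounds whose cell count with miR-34 switched on is under 0.7 times the count with it off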); settings: A549 miR-34 inducible, Hoechst nuclei count, 48 h
[16] = phospholipid biosynthesis inhibitors in animal cells, primary screen, cell-based, LOPAC library, screen 4 (AID 1347384; call rule not given here); settings: phospholipid biosynthesis inhibition screen, at 10 µM
[17] = survival rescue of mitochondrial mutant cells in low glucose, primary screen, MELAS cybrids, Rieske KO mouse fibroblasts, CellTiter-Glo (AID 1508586;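 active = mean z-score across replicates of 1.96 or higher in either the MELAS or the Rieske mutant cell line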;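 also: z relative to plate mean and SD of compound and empty wells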)
[18] = viability rescue of complex I mutant cybrids, primary screen, cell-based, galactose medium, ATP luminescence (AID 1645843;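 active = z-score of at least 1.8 in each of two replicates, scored against plate mean and spread of sample wells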;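 also: positive z means more ATP and so rescue of galactose-driven cybrid death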); settings: complex I mutant cybrid cells, 72 h, stronger effect = higher value
[19] = growth inhibition of DIPG glioma cells, dose response, cell-based, SU-DIPG-IV, MIPE4.0, CellTiter-Glo, qHTS (AID 1347063; cut-off not given, nearly all actives have AC50 up to about 30 µM;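 also: compound exposure lasted 48 hours before the viability readout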); settings: SU-DIPG-IV viability, CellTiter-Glo ATP luminescence
[20] = ovarian cancer cell viability with rucaparib, profiling panel, oncology-focused library, rucaparib conditional (AID 1508598); settings: patient-derived ovarian cancer cells, CellTiter-Glo viability, 144 h, stronger effect = lower value
[21] = stronger effect = lower value, cell number ratio, induced over uninduced
[22] = measured here: relative caspase fold change +Dox/-Dox
[23] = measured here: total cells with miR-34 induction, stronger effect = lower value
[24] = measured here: total cells without miR-34 induction
[25] = MELAS cybrid survival, CellTiter-Glo 48 h, stronger effect = higher value
[26] = Rieske KO mouse fibroblast survival, CellTiter-Glo 72 h

C[C@]12CC[C@@H]3c4ccc(O)cc4C[C@@H](CCCCCCCCCS(=O)CCCC(F)(F)C(F)(F)F)[C@H]3[C@@H]1CC[C@@H]2O (some centres not stated)
1.73 and 1.2: fold change [15, 22]
inactive: parasite load remaining [1] 12.8% | nuclear beta-catenin stimulation ([2]; at 10 µM) 1% | insulin secretion stimulation [3] 5.1% | viability decrease [4] -4.5% | tube area decrease [5] 16.2% | GLP1 secretion stimulation [6] -2.7% | inhibition of viability [7] 49.8% | viability decrease (inhibition) [9] 18.9% | outcome [10] | outcome [11] | outcome [12] | outcome [13] | outcome [14] | fold change [15, 21] 0.987 and 0.822 | outcome [16] | z-score [17, 25] -1.54 and 0.0305
-0.225 and 1.88: z-score [17, 26]
2.5 (active) and -0.155 (inactive): z-score [18]
121%: viability [1]
7310 and 7580: cell count [15, 24]
7220 and 6230: cell count [15, 23]
active: viability decrease (inhibition) [8] 54%
0.4%: nuclear beta-catenin stimulation ([2]; stimulation, at 2 µM)

CCC(C)(C)c1ccc(CC(C)CN2C[C@@H](C)O[C@@H](C)C2)cc1 (some centres not stated)
0.996 and 1.18: fold change [15, 22]
8200 and 10900: cell count [15, 24]
99%: viability [1]
-0.654 and -0.53: z-score [17, 26]
inactive: parasite load remaining [1] 32.9% | nuclear beta-catenin stimulation ([2]; at 10 µM) 0.2% | insulin secretion stimulation [3] -2.9% | viability decrease [4] 23.9% | tube area decrease [5] -0.6% | GLP1 secretion stimulation [6] 11.9% | inhibition of viability [7] 10.2% | outcome [10] | fold change [15, 21] 0.818 and 0.902 | z-score [17, 25] -0.995 and -0.921 | z-score [18] -1.82
active: viability decrease (inhibition) [8] 83.9% | viability decrease (inhibition) [9] 55.5%
0.5%: nuclear beta-catenin stimulation ([2]; stimulation, at 2 µM)
6710 and 9820: cell count [15, 23]

COc1cccc(N(C)C(=S)Oc2ccc3c(c2)CCCC3)n1
active: viability decrease (inhibition) [8] 54.5% | viability decrease (inhibition) [9] 55.4%
inactive: nuclear beta-catenin stimulation ([2]; at 10 µM) 0.4% | insulin secretion stimulation [3] -2.1% | viability decrease [4] 48.8% | tube area decrease [5] 17.8% | GLP1 secretion stimulation [6] -2.3% | inhibition of viability [7] 13.6% | outcome [10] | outcome [19] | z-score [17, 25] 0.186
-0.761: z-score [17, 26]
0.4%: nuclear beta-catenin stimulation ([2]; stimulation, at 2 µM)

COC(=O)C1=C(C)NC(C)=C(C(=O)OCCN2CCN(C(c3ccccc3)c3ccccc3)CC2)C1c1cccc([N+](=O)[O-])c1 (configuration not stated)
100%: viability [1]
1.4%: nuclear beta-catenin stimulation ([2]; stimulation, at 2 µM)
1.09 and 0.891 and 0.572: z-score [17, 26]
inactive: parasite load remaining [1] 20.2% | nuclear beta-catenin stimulation ([2]; at 10 µM) 7.1% | insulin secretion stimulation [3] -1.1% | GLP1 secretion stimulation [6] -1.8% | outcome [10] | outcome [19] | outcome [12] | z-score [17, 25] -0.211 and -0.214 and 0.218 | z-score [18] -1.36
active: viability decrease [4] 52.2% | tube area decrease [5] 106% | inhibition of viability [7] 78.5% | viability decrease (inhibition) [8] 135% | viability decrease (inhibition) [9] 96.4% | AC50 [11] 5.9 µM | AC50 [13] 13.2 µM | IC50 [14] 8.33 µM

CCCCc1ncc(/C=C(\Cc2cccs2)C(=O)O)n1Cc1ccc(C(=O)O)cc1
12.2%: nuclear beta-catenin stimulation ([2]; stimulation, at 2 µM)
9790 and 10900: cell count [15, 24]
-0.876: z-score [17, 26]
10200 and 8890: cell count [15, 23]
110%: viability [1]
inactive: parasite load remaining [1] 50.8% | nuclear beta-catenin stimulation ([2]; at 10 µM) 0.4% | insulin secretion stimulation [3] 2.05% | viability decrease [4] 9.7% | tube area decrease [5] -11.7% | GLP1 secretion stimulation [6] -2.1% | inhibition of viability [7] 0% | viability decrease (inhibition) [8] -13.7% | viability decrease (inhibition) [9] -4.6% | fold change [15, 21] 1.04 and 0.815 | outcome [16] | z-score [17, 25] 0.334 | z-score [18] 0.525 and 0.34
0.751 and 0.591: fold change [15, 22]

Nc1cccc2c1CN(C1CCC(=O)NC1=O)C2=O (configuration not stated)
active: viability ([20]; at 0.00488 µM, OCI-P5x cells, without rucaparib) 95.9%
0.3%: nuclear beta-catenin stimulation ([2]; stimulation, at 2 µM)
8190: cell count [15, 24]
0.686: z-score [17, 26]
inactive: nuclear beta-catenin stimulation ([2]; at 10 µM) 2% | insulin secretion stimulation [3] 1.3% | viability decrease [4] 0% | tube area decrease [5] -3.8% | GLP1 secretion stimulation [6] 0% | inhibition of viability [7] -8.6% | viability decrease (inhibition) [8] -19.5% | viability decrease (inhibition) [9] 1.2% | fold change [15, 21] 1.01 | z-score [17, 25] -0.434 | viability ([20]; at 0.000305 µM, OCI-C5x cells, with rucaparib 10 µM, 100% = cells with rucaparib alone) 116% | viability ([20]; at 0.000305 µM, OCI-C5x cells, without rucaparib) 116% | viability ([20]; at 0.000305 µM, OCI-P5x cells, with rucaparib 20 µM, 100% = cells with rucaparib alone) 126% | viability ([20]; at 0.000305 µM, OCI-P5x cells, without rucaparib) 106% | viability ([20]; at 0.00122 µM, OCI-C5x cells, with rucaparib 10 µM, 100% = cells with rucaparib alone) 122% | viability ([20]; at 0.00122 µM, OCI-C5x cells, without rucaparib) 116% | viability ([20]; at 0.00122 µM, OCI-P5x cells, with rucaparib 20 µM, 100% = cells with rucaparib alone) 130% | viability ([20]; at 0.00122 µM, OCI-P5x cells, without rucaparib) 105% | viability ([20]; at 0.00488 µM, OCI-C5x cells, with rucaparib 10 µM, 100% = cells with rucaparib alone) 126% | viability ([20]; at 0.00488 µM, OCI-C5x cells, without rucaparib) 115% | viability ([20]; at 0.00488 µM, OCI-P5x cells, with rucaparib 20 µM, 100% = cells with rucaparib alone) 123% | viability ([20]; at 0.0195 µM, OCI-C5x cells, with rucaparib 10 µM, 100% = cells with rucaparib alone) 113% | viability ([20]; at 0.0195 µM, OCI-C5x cells, without rucaparib) 114% | viability ([20]; at 0.0195 µM, OCI-P5x cells, with rucaparib 20 µM, 100% = cells with rucaparib alone) 125% | viability ([20]; at 0.0195 µM, OCI-P5x cells, without rucaparib) 107% | viability ([20]; at 0.0781 µM, OCI-C5x cells, with rucaparib 10 µM, 100% = cells with rucaparib alone) 120% | viability ([20]; at 0.0781 µM, OCI-C5x cells, without rucaparib) 132% | viability ([20]; at 0.0781 µM, OCI-P5x cells, with rucaparib 20 µM, 100% = cells with rucaparib alone) 133% | viability ([20]; at 0.0781 µM, OCI-P5x cells, without rucaparib) 109% | viability ([20]; at 0.313 µM, OCI-C5x cells, with rucaparib 10 µM, 100% = cells with rucaparib alone) 118% | viability ([20]; at 0.313 µM, OCI-C5x cells, without rucaparib) 117% | viability ([20]; at 0.313 µM, OCI-P5x cells, with rucaparib 20 µM, 100% = cells with rucaparib alone) 129% | viability ([20]; at 0.313 µM, OCI-P5x cells, without rucaparib) 109% | viability ([20]; at 1.25 µM, OCI-C5x cells, with rucaparib 10 µM, 100% = cells with rucaparib alone) 121% | viability ([20]; at 1.25 µM, OCI-C5x cells, without rucaparib) 119% | viability ([20]; at 1.25 µM, OCI-P5x cells, with rucaparib 20 µM, 100% = cells with rucaparib alone) 114% | viability ([20]; at 1.25 µM, OCI-P5x cells, without rucaparib) 103% | viability ([20]; at 5 µM, OCI-C5x cells, with rucaparib 10 µM, 100% = cells with rucaparib alone) 115% | viability ([20]; at 5 µM, OCI-C5x cells, without rucaparib) 117% | viability ([20]; at 5 µM, OCI-P5x cells, with rucaparib 20 µM, 100% = cells with rucaparib alone) 132% | viability ([20]; at 5 µM, OCI-P5x cells, without rucaparib) 110%
0.954: fold change [15, 22]
8240: cell count [15, 23]

COc1ccc(CCN(C)CCCC(C#N)(c2cc(OC)c(OC)c(OC)c2)C(C)C)cc1OC (configuration not stated)
9650 and 5610: cell count [15, 23]
9490 and 5880: cell count [15, 24]
inactive: nuclear beta-catenin stimulation ([2]; at 10 µM) 1% | insulin secretion stimulation [3] 0.45% | viability decrease [4] -1.5% | tube area decrease [5] 6.2% | GLP1 secretion stimulation [6] 5.2% | inhibition of viability [7] 18.9% | viability decrease (inhibition) [8] 22% | viability decrease (inhibition) [9] 4.6% | fold change [15, 21] 1.02 and 0.953 | outcome [16] | z-score [18] -0.635
0.7%: nuclear beta-catenin stimulation ([2]; stimulation, at 2 µM)
0.481 and 1.24: fold change [15, 22]
